Measurements published in PubChem BioAssay.
Calls of active or inactive are those of the source.

How the values were obtained:
[1] = biological target: Albumin (Bos taurus) (UniProt P02769); assay: bovine serum albumin binders on microarray, profiling panel, artefact control for SMM control protein annotation, biochemical, small-molecule microarray, Alexa647 label, 635/667 nm fluorescence (AID 1118); conditions: BSA-A647 binding, fluorescence 635 nm, higher = more signal;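 also: score merges 667 nm emission intensity and signal-to-noise per printed compound spot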
Albumin (Bos taurus), sequence (P02769 whole entry, looked up): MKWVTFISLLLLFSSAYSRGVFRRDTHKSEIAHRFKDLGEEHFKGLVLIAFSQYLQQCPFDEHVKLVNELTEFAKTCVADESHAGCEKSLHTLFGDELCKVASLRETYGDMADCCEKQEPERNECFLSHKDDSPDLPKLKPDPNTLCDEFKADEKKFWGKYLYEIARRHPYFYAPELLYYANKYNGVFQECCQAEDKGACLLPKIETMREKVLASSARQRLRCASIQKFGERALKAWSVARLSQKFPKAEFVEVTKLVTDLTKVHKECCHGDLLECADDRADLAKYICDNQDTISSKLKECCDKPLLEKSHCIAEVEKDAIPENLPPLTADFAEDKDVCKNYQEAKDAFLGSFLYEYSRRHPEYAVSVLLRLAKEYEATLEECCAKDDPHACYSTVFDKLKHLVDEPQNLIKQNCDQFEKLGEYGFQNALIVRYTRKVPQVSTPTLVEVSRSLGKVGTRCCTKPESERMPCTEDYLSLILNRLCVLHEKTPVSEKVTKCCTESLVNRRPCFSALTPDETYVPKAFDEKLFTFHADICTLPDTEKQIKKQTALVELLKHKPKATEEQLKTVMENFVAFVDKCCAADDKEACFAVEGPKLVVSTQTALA

[2] = small-molecule microarray binders of probe aXIP, primary screen, biochemical, NeuroSMM set, 635/667 nm fluorescence (AID 1119); conditions: higher = more signal, called active from +8 up or from −8 down;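 also: probe is the protein aXip251-270 applied at 1 µg/mL to compound-printed slides; binding of probe to printed compounds measured as 667 nm fluorescence plus signal to noise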
[3] = small-molecule binders of probe aNOTCH3, primary screen, biochemical, small-molecule microarray, 635/667 nm fluorescence (AID 1120); conditions: higher = more signal;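 also: probe is a biotin-tagged antibody raised against NOTCH3 rather than NOTCH3 protein; score merges spot fluorescence near 667 nm with spot signal to noise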
[4] = small-molecule binders of probe aNOTCH2, primary screen, biochemical, small-molecule microarray, 635/667 nm fluorescence (AID 1121); conditions: higher = more signal;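 also: score merges feature fluorescence read at 667 nm with its signal to noise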
[5] = biological target: Carbonic anhydrase 2 (Homo sapiens) (UniProt P00918); assay: CAII small-molecule binders, profiling panel, biochemical, small-molecule microarray, Alexa647-labelled CAII (AID 1122); conditions: CAII-A647 binding fluorescence, higher = more signal
[6] = COS7 lysate on small-molecule microarray, probe aHis, 635 nm (AID 1123); conditions: COS7 cell lysate, fluorescence, higher = more signal;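 also: z-score combines 667nm fluorescence intensity with signal-to-noise per printed compound spot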
[7] = compound binding in COS7 lysate, probe aLAP1, primary screen, cell lysate, small-molecule microarray (AID 1124); conditions: probe aLAP1, fluorescence, higher = more signal;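 also: lysate comes from COS7 cells expressing LAP1 and is applied at 0.3 µg/mL; score merges spot fluorescence near 667 nm with signal-to-noise over triplicate slides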
[8] = system: Sam68 (KHDRBS1); assay: Sam68 small-molecule binders, primary screen, biochemical, small-molecule microarray, 635 nm fluorescence (AID 1125); conditions: small-molecule microarray binding, higher = more signal;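 also: score merges 667 nm channel intensity with signal to noise over triplicate slides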
[9] = system: Chordin-like protein 2 (CHRDL2); assay: CHRDL2 small-molecule binders, primary screen, biochemical, small-molecule microarray, 635 nm fluorescence (AID 1126); conditions: small-molecule microarray binding, fluorescence 635 nm; higher = more signal;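 also: printed compound slides probed with Chrdl2 protein at 4 µg/mL for 1 h at 4 C; score merges 667 nm emission intensity with signal to noise over three replicate slides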
[10] = biological target: Concanavalin-A (Canavalia ensiformis) (UniProt P02866); assay: ConA small-molecule binders, primary screen, artefact control for SMM control protein annotation, biochemical, small-molecule microarray, Alexa647 label, 635 nm (AID 1127); conditions: ConA-A647 binding fluorescence, higher = more signal;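 also: z combines 667 nm emission intensity with signal-to-noise across three replicate slides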
Concanavalin-A (Canavalia ensiformis), sequence (P02866 whole entry, looked up): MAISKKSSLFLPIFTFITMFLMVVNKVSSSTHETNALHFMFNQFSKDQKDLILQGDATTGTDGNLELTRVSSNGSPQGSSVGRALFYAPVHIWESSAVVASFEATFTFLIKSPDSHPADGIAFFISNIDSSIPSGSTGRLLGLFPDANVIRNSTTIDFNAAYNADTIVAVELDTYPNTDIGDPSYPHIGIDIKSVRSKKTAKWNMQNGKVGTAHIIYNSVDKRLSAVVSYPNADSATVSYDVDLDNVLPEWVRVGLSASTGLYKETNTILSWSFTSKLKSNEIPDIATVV

[11] = anti-His antibody binders, primary screen, artefact control for SMM control protein annotation, biochemical, small-molecule microarray, 635 nm fluorescence (AID 1128); conditions: anti-His Alexa647 antibody binding, higher = more signal;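 also: score merges feature fluorescence with signal-to-noise for each printed compound spot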
[12] = system: Human papillomavirus type 1a E7 protein (residues 1-88); assay: HPV1a E7 small-molecule binders, primary screen, biochemical, small-molecule microarray, residues 1-88, 635 nm (AID 1129); conditions: small-molecule microarray binding, fluorescence 635 nm; higher = more signal
[13] = biological target: Focal adhesion kinase 1 (Homo sapiens) (UniProt Q05397); assay: small-molecule microarray binders of FAK, primary screen, biochemical, 635/667 nm fluorescence, BSA, DTT (AID 1130); conditions: PTK2 binding, 635 nm fluorescence, higher = more signal;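 also: composite of spot emission at 667 nm and signal to noise over triplicate slides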
Focal adhesion kinase 1 (Homo sapiens), sequence (Q05397 whole entry, looked up): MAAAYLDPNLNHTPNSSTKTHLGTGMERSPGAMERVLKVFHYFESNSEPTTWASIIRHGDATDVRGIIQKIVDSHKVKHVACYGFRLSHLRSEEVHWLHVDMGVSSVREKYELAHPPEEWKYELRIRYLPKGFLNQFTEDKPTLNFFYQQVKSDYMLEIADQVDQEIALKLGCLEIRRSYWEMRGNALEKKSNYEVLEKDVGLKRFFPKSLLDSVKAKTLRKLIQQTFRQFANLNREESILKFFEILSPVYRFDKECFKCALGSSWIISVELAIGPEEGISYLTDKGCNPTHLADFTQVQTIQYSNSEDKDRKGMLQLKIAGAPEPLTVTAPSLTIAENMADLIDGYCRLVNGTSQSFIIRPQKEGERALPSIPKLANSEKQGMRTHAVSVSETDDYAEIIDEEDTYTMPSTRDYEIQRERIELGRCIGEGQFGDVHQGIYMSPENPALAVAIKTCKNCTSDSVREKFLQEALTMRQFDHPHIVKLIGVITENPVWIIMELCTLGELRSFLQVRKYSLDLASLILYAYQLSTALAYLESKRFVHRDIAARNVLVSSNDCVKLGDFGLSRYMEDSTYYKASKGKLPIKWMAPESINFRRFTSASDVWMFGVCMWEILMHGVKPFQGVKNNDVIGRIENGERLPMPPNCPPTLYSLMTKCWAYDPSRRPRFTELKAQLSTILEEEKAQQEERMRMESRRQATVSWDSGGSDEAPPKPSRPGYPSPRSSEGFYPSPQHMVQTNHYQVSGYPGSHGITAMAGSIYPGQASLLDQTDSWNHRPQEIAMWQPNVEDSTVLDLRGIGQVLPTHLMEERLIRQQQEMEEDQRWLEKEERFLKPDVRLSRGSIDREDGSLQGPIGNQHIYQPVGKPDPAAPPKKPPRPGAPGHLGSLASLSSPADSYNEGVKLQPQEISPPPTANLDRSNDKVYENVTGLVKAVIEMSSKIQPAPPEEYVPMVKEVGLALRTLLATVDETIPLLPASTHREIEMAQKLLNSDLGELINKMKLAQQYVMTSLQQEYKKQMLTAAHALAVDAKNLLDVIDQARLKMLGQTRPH

[14] = system: Fibrinogen (Alexa647-labelled); assay: fibrinogen binders on compound microarrays, profiling panel, artefact control for SMM control-protein annotation, biochemical, small-molecule microarray, 635/667 nm fluorescence (AID 1131); conditions: fibrinogen-A647 binding fluorescence, higher = more signal;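 also: z-score merges 667 nm fluorescence with per-spot signal-to-noise over triplicate slides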
[15] = biological target: Follistatin (Homo sapiens) (UniProt P19883); assay: follistatin binders on small-molecule microarrays, primary screen, biochemical, small-molecule microarray, 635/667 nm fluorescence (AID 1132); conditions: FST binding, 635 nm fluorescence, higher = more signal
Follistatin (Homo sapiens), sequence (P19883 whole entry, looked up): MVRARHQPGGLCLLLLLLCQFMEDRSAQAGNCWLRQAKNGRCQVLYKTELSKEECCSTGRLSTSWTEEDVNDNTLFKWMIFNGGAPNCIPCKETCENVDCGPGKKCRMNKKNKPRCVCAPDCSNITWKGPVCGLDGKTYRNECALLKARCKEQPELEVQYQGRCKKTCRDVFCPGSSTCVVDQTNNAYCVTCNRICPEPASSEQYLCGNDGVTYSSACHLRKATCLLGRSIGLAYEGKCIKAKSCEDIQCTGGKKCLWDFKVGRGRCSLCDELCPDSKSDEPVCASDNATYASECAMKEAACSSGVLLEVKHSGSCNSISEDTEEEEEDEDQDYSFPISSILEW

[16] = biological target: Fibroblast growth factor 2 (Homo sapiens) (UniProt P09038); assay: FGF2 binders on small-molecule microarrays, primary screen, biochemical, small-molecule microarray, 635/667 nm fluorescence (AID 1133); conditions: small-molecule microarray binding, FGF2, fluorescence 635/667; higher = more signal
Fibroblast growth factor 2 (Homo sapiens), sequence (P09038 whole entry, looked up): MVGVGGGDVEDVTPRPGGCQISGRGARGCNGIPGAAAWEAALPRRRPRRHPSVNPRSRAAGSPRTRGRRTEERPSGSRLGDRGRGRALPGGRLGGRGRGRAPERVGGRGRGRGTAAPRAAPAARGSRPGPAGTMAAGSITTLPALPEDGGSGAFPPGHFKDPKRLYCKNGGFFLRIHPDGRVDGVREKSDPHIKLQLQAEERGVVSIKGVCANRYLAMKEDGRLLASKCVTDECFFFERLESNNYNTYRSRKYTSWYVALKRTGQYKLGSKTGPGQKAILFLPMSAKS

[17] = mitochondrial membrane potential change in A549 cells, profiling panel, cell-based, JC-1 fluorescence, basal, 24 h, 100 nL (AID 1138); conditions: higher = more signal;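 also: A549 lung adenocarcinoma cells under basal conditions with no added stimulus; test concentration not given here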
[18] = system: Lefty1; assay: Lefty1 binders on small-molecule microarrays, primary screen, biochemical, small-molecule microarray, 635/667 nm fluorescence (AID 1139); conditions: small-molecule microarray binding, fluorescence 635/667; higher = more signal
[19] = system: wheat germ agglutinin (Triticum aestivum), Alexa647-labelled; assay: wheat germ agglutinin binders on compound microarrays, profiling panel, artefact control for SMM control-protein annotation, biochemical, small-molecule microarray, 635/667 nm fluorescence (AID 1140); conditions: WGA-A647 binding, 635 nm fluorescence, higher = more signal;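 also: score merges 667 nm feature emission with signal to noise over triplicate slides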
[20] = biological target: Luciferin 4-monooxygenase (Photinus pyralis) (UniProt P08659); assay: firefly luciferase enzyme inhibitors, primary screen, biochemical, luminescence, purified enzyme, 2006 set (AID 1141); conditions: SteadyGlo luminescence, 30 min, higher = more signal, called active from +8 up or from −8 down;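 also: cell-free assay with purified firefly luciferase at 100 ng per well in PBS; test concentration not given here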
Luciferin 4-monooxygenase (Photinus pyralis), sequence (P08659 whole entry, looked up): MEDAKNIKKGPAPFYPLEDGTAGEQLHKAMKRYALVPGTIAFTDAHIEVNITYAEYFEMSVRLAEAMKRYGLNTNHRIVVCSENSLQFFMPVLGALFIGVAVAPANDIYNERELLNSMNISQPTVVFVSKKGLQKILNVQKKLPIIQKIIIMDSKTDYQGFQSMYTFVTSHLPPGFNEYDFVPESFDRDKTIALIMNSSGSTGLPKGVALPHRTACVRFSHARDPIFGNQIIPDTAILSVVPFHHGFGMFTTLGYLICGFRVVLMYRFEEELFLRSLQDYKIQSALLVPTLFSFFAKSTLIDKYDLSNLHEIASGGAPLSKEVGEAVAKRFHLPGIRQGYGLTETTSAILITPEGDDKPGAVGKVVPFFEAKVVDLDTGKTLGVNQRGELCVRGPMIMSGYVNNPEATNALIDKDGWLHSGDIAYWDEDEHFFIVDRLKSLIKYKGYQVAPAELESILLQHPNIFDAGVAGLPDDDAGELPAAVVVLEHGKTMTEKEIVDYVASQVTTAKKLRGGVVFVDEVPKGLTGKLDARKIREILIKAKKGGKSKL

| Compound | composite z-score [1] | composite Z-score [2] | composite z-score [3] | composite z-score [4] | composite z-score [5] | composite z-score [6] | composite z-score [7] | composite z-score [8] | composite z-score [9] | composite z-score [10] | composite z-score [11] | composite z-score [12] | composite z-score [13] | composite z-score [14] | composite z-score [15] | composite z-score [16] | z-score [17] | composite z-score [18] | composite z-score [19] | z-score [20] |
| --- | --- | --- | --- | --- | --- | --- | --- | --- | --- | --- | --- | --- | --- | --- | --- | --- | --- | --- | --- | --- |
| C=CCOC(=O)[C@H]1[C@@H]2C(=O)O[C@@H](c3ccccc3)[C@@H](c3ccccc3)N2[C@@H](c2ccc(OCCOC(=O)[C@H]3C[C@H]4C(=O)N[C@@H](CCCCNC(C)=O)C(=O)N4[C@H]3c3ccc(O)cc3)cc2)[C@]12C(=O)Nc1ccc(I)cc12 | -0.0312 | 0.745 (inactive) | 0.0876 | -0.147 | 0.253 | 0.837 | 0.0563 | 1.22 | 1.25 | 1.09 | 0.748 | 0.885 | 0.169 | 0.332 | 1.35 | 1.46 | -0.804 | 1.42 | 0.105 | -2.16 (inactive) |
| CCCCN1CC=CC23O[C@@H]4C=CCCOC(=O)C4[C@H]2C(=O)N(CCCCCCO)[C@@H]3C1=O (stereo not given in full) | 0.339 | 0.0289 (inactive) | -0.275 | -0.175 | 0.876 | 0.376 | 0.316 | 0.474 | -1 | -0.254 | 0.435 | -0.268 | 0.0134 | -0.796 | 0.0593 | -0.88 | 0.807 | 1.28 | 0.379 | -0.947 (inactive) |
| C=C[C@H](CO[Si](CC)(CC)CC)N(Cc1ccc(OC(C)=O)c(OC)c1)S(=O)(=O)c1ccc(Br)cc1 | 0.848 | 0.646 (inactive) | 0.295 | 0.0727 | 0.56 | 1.33 | 0.897 | 1.29 | 1.31 | 1.13 | 2.48 | 1.08 | 1.76 | 0.967 | 1.28 | 0.913 | -0.202 | 0.237 | 0.713 | 0.0578 (inactive) |
| CCC(CC)C(O)C1C=CC2C(=O)NC(=O)C2N1Nc1ccccn1 (stereo not given) | 0.958 | -0.248 (inactive) | -0.0219 | -0.0438 | 0.763 | 0.864 | -0.019 | 0.0905 | 0.416 | 0.228 | 0.823 | -0.0365 | 0.268 | -0.206 | 0.872 | 0.0277 | 0.693 | -0.0021 | 0.0789 | -0.0791 (inactive) |
| CCCCCN1CC=CC23O[C@@H]4C=CCCOC(=O)C4[C@H]2C(=O)N(CCCCCO)[C@@H]3C1=O (stereo not given in full) | 0.337 | 0.0269 (inactive) | -0.213 | -0.142 | 0.846 | 0.718 | 0.57 | -1.22 | -0.17 | -0.406 | 0.587 | 0.0287 | -0.383 | 0.302 | -1.03 | -0.347 | 1.4 | -0.582 | 0.796 | 0.0192 (inactive) |
| CC(=O)n1cc(C(O)C2C=CC3C(=O)N(c4ccccc4)C(=O)C3N2Nc2ccc([N+](=O)[O-])cc2)c2ccccc21 (stereo not given) | 0.932 | 0.406 (inactive) | 0.0159 | 0.386 | 0.778 | 2.22 | 1.33 | 1.34 | -1.4 | 0.823 | 3.33 | 0.981 | 0.457 | 0.916 | 0.347 | -0.105 | -1.02 | -0.719 | 1.45 | 1.08 (inactive) |
